# Many of the other results were omitted from the sample, so the strongest signals are more common in it than they were.
# Columns and labels:
# Assay in all cases: glycan array binding signal (z-score within array); higher = stronger binding
# Settings in all cases: glycan notation: IUPAC condensed, linker removed
# [1] = target: Fuc(a1-2)Gal(b1-3)GlcNAc(b1-2)Man(a1-3)[Fuc(a1-2)Gal(b1-3)GlcNAc(b1-2)Man(a1-6)]Man(b1-4)GlcNAc(b1-4)GlcNAc
# Outline: (§1)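 The binding signal is a Z-score computed within each array and averaged over linkers. Arrays of the same protein sequence at different concentrations or buffers were also averaged together. Data originate from 3228 arrays in the Consortium for Functional Glycomics database, kept only where the protein sequence was available.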
# [2] = target: Fuc(a1-2)Gal(b1-4)GlcNAc(b1-2)Man(a1-3)[Fuc(a1-2)Gal(b1-4)GlcNAc(b1-2)Man(a1-6)]Man(b1-4)GlcNAc(b1-4)GlcNAc
# Outline: as §1
# [3] = target: Fuc(a1-2)Gal(b1-4)[Fuc(a1-3)]GlcNAc(b1-2)Man(a1-3)[Fuc(a1-2)Gal(b1-4)[Fuc(a1-3)]GlcNAc(b1-2)Man(a1-6)]Man(b1-4)GlcNAc(b1-4)GlcNAc
# Outline: as §1
# [4] = target: Fuc(a1-2)[Gal(a1-3)]Gal(b1-4)GlcNAc(b1-2)Man(a1-3)[Fuc(a1-2)[Gal(a1-3)]Gal(b1-4)GlcNAc(b1-2)Man(a1-6)]Man(b1-4)GlcNAc(b1-4)GlcNAc
# Outline: as §1
# [5] = target: Fuc(a1-2)[GalNAc(a1-3)]Gal(b1-4)GlcNAc(b1-2)Man(a1-3)[GalNAc(a1-3)[Fuc(a1-2)]Gal(b1-4)GlcNAc(b1-2)Man(a1-6)]Man(b1-4)GlcNAc(b1-4)GlcNAc
# Outline: as §1
# [6] = target: Fuc(a1-3)[Gal(b1-4)]Glc6S
# Outline: as §1
# [7] = target: Fuc(a1-3)[Gal(b1-4)]GlcNAc
# Outline: as §1
# [8] = target: Fuc(a1-3)[Gal(b1-4)]GlcNAc(b1-2)Man(a1-3)[Fuc(a1-3)[Gal(b1-4)]GlcNAc(b1-2)Man(a1-6)]Man(b1-4)GlcNAc(b1-4)GlcNAc
# Outline: as §1
# [9] = target: Fuc(a1-3)[Gal3S(b1-4)]GlcNAc
# Outline: as §1
# Gal(a1-6)Glc = target: Gal(a1-6)Glc
# Outline: as §1
# [10] = target: Gal(b1-3)Gal(b1-4)GlcNAc(b1-2)Man(a1-3)[Gal(b1-3)Gal(b1-4)GlcNAc(b1-2)Man(a1-6)]Man(b1-4)GlcNAc(b1-4)GlcNAc
# Outline: as §1
# [11] = target: Gal(b1-3)[Neu5Ac(a2-6)]GalNAc
# Outline: as §1
# [12] = target: Gal(b1-4)GalNAc(b1-3)[Fuc(a1-2)]Gal(b1-4)GlcNAc
# Outline: as §1
# Gal(b1-4)Glc = target: Gal(b1-4)Glc
# Outline: as §1
# [13] = target: Gal(b1-4)GlcNAc(b1-2)Man(a1-3)[Man(a1-6)]Man(b1-4)GlcNAc(b1-4)GlcNAc
# Outline: as §1
# [14] = target: Gal(b1-4)GlcNAc(b1-3)Gal(b1-4)GlcNAc
# Outline: as §1
# [15] = target: Gal3S(b1-4)[Fuc(a1-3)]Glc
# Outline: as §1
# Gal4S(b1-4)GlcNAc = target: Gal4S(b1-4)GlcNAc
# Outline: as §1
# Gal6S(b1-4)GlcNAc = target: Gal6S(b1-4)GlcNAc
# Outline: as §1
# [16] = target: GalNAc(b1-4)GlcNAc(b1-2)Man(a1-3)[GalNAc(b1-4)GlcNAc(b1-2)Man(a1-6)]Man(b1-4)GlcNAc(b1-4)GlcNAc
# Outline: as §1
# GlcA(b1-6)Gal = target: GlcA(b1-6)Gal
# Outline: as §1
# [17] = target: GlcNAc(a1-4)Gal(b1-4)GalNAc
# Outline: as §1
# [18] = target: GlcNAc(a1-4)Gal(b1-4)GlcNAc(b1-3)Gal(b1-4)GlcNAc
# Outline: as §1
# [19] = target: GlcNAc(b1-2)Man(a1-3)[GlcNAc(b1-2)Man(a1-6)]Man(b1-4)GlcNAc(b1-4)GlcNAc
# Outline: as §1
# [20] = target: Man(a1-3)[Man(a1-6)]Man(b1-4)GlcNAc(b1-4)GlcNAc
# Outline: as §1
# [21] = target: Neu5Ac(a2-3)Gal(b1-3)GalNAc
# Outline: as §1
# [22] = target: Neu5Ac(a2-3)Gal(b1-3)[Fuc(a1-4)]GlcNAc(b1-3)Gal(b1-4)[Fuc(a1-3)]GlcNAc
# Outline: as §1
# [23] = target: Neu5Ac(a2-3)Gal(b1-4)[Fuc(a1-3)]GlcNAc(b1-6)[Gal(b1-3)]GalNAc
# Outline: as §1
# [24] = target: Neu5Ac(a2-6)Gal(b1-4)GlcNAc
# Outline: as §1
binder,measurement,setting,value
"Neuropilin-1 (Homo sapiens), O14786 (protein) FKCMEALGMESGEIHSDQITASSQYSTNWSAERSRLNYPENGWTPGEDSYREWIQVDLGLLRFVTAVGTQGAISKETKKKYYVKTYKIDVSSNGEDWITIKEGNKPVLFQGNTNPTDVVVAVFPKPLITRFVRIKPATWETGISMRFEVYGCKITDYPCSGMLGMVSGLISDSQITSSNQGDRNWMPENIRLVTSRSGWALPPAPHSYINEWLQIDLGEEKIVRGIIIQGGKHRENKVFMRKFKIGYSNNGSDWKMIMDDSKRKAKSFEGNNNYDTPELRTFPALSTRFIRIYPERATHGGLGLRMELLGCEVE",glycan array binding signal (z-score),[1],1.14
same,glycan array binding signal (z-score),[2],5.83
same,glycan array binding signal (z-score),[3],4.73
same,glycan array binding signal (z-score),[4],6.43
same,glycan array binding signal (z-score),[5],5.34
same,glycan array binding signal (z-score),[6],0.455
same,glycan array binding signal (z-score),[7],-0.168
same,glycan array binding signal (z-score),[8],10.4
same,glycan array binding signal (z-score),[9],-0.158
same,glycan array binding signal (z-score),Gal(a1-6)Glc,-0.168
same,glycan array binding signal (z-score),[10],6.05
same,glycan array binding signal (z-score),[11],-0.23
same,glycan array binding signal (z-score),[12],-0.281
same,glycan array binding signal (z-score),Gal(b1-4)Glc,-0.292
same,glycan array binding signal (z-score),[13],-0.228
same,glycan array binding signal (z-score),[14],-0.228
same,glycan array binding signal (z-score),[15],0.036
same,glycan array binding signal (z-score),Gal4S(b1-4)GlcNAc,-0.235
same,glycan array binding signal (z-score),Gal6S(b1-4)GlcNAc,-0.225
same,glycan array binding signal (z-score),[16],0.263
same,glycan array binding signal (z-score),GlcA(b1-6)Gal,-0.189
same,glycan array binding signal (z-score),[17],1.27
same,glycan array binding signal (z-score),[18],-0.004
same,glycan array binding signal (z-score),[19],-0.176
same,glycan array binding signal (z-score),[20],-0.133
same,glycan array binding signal (z-score),[21],-0.216
same,glycan array binding signal (z-score),[22],0.065
same,glycan array binding signal (z-score),[23],0.942
same,glycan array binding signal (z-score),[24],-0.254

# — the supplement of paper PMC8728848
